Molecules are shown by their SMILES. The panel holds about 83,000 compounds, 20% with a hit somewhere; the sample as a whole holds those more often.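 The test compound was applied at a single concentration to cells in 96-well plates for 48 hours, and percent growth was recorded.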 Values without a mark were called inactive. The source made the active and inactive calls. Rule for the calls: active = growth percent below 10; inactive = the rest.

What all share (assay): NCI-60 one-dose screen, 48 h (100 = growth as untreated, 0 = no growth, -100 = all killed)
For test [1], the system named is EKVX NSCLC. The conditions noted are these: 10 µM unless noted.
Test [2] deals with SN12C renal. The conditions noted are these: 10 µM unless noted.
The subject of test [3] is UO-31 renal. Particulars: 10 µM unless noted.
Test [4] deals with TK-10 renal. The conditions noted are these: 10 µM unless noted.
In test [5] the test system is ACHN renal. The conditions noted are these: 10 µM unless noted.
For test [6], the system named is A498 renal. The conditions noted are these: 10 µM unless noted.
In test [7] the test system is CCRF-CEM leukemia. Particulars: 10 µM unless noted.
The test system of test [8] is OVCAR-8 ovarian. Particulars: 10 µM unless noted.
Test [9] deals with OVCAR-5 ovarian. The conditions noted are these: 10 µM unless noted.
Test [10] concerns OVCAR-4 ovarian. Particulars: 10 µM unless noted.
Test [11] deals with SK-OV-3 ovarian. The conditions noted are these: 10 µM unless noted.
The subject of test [12] is IGROV1 ovarian. The conditions noted are these: 10 µM unless noted.
Test [13] deals with OVCAR-3 ovarian. The conditions noted are these: 10 µM unless noted.
The test system of test [14] is HS 578T breast. The conditions noted are these: 10 µM.
The subject of test [15] is NCI/ADR-RES ovarian. Particulars: 10 µM unless noted.
In test [16] the test system is CAKI-1 renal. Particulars: 10 µM unless noted.
The test system of test [17] is MOLT-4 leukemia. Particulars: 10 µM unless noted.
Test [18] has as its system SR leukemia. The conditions noted are these: 10 µM unless noted.
Test [19] concerns RPMI-8226 leukemia. Particulars: 10 µM unless noted.

Consider `CC(OC(=O)Nc1cccc(Cl)c1)C(=O)O` (centres undefined), for which the growth was 103% in [1]; 92.7% in [2]; 90.7% in test [3]; 102% in test [4]; 97.4% in test [5]; 23.2% in test [6]. Further, the growth in test [7] is 101%; in test [8], 95.3%; in test [9], 89.1%; in test [10] it was 98.6%; in [11] it was 99.1%; in test [12] it was 104%. The growth in test [13] was 96.3%; in test [14], 96.4%; in test [15], 96.8%.
With `O=C1/C(=C\c2cccn2Cc2ccc(Cl)cc2)c2ccccc2N1c1c(Cl)cccc1Cl`, the growth in test [1] is 62.2%; in test [3], 63%; in [4], 87.6%; in test [5] it was 65.7%; in test [16], 75%; in test [6] it was 98%. The growth in test [7] is 82.4%; in test [17], 75.1%; in test [18], 75.3%; in test [19] it was 76.1%; in test [8] it was 85.2%; in test [9] it was 86.8%. The growth is 40.2% in [10]; 86.7% in [11]; 63% in test [12]; 82.3% in test [13]; 97.2% in test [14]; 78.3% in [15].
With `Cc1nc([C@H]2CC[C@H]3[C@@H]4CCC5=CC(=O)CC[C@]5(C)[C@H]4CC[C@]23C)cs1`, the growth is 42.2% in [1]; 84.1% in test [2]; 76.3% in test [3]; 103% in test [4]; 68.6% in [5]; 74.4% in test [6]. Also, the growth was 40.7% in test [7]; 47.9% in test [8]; 91.4% in [9]; 27.4% in test [10]; 85.3% in test [11]; 109% in [12]. Also, the growth was 95.9% in [13], 104% in [14] and 43.7% in [15].
Turning to `O=C(CCc1nc2sc3c(c2c(=O)[nH]1)CCC3)NCc1cn(-c2ccccc2)nc1-c1ccccc1`, the growth in test [1] was 92%; in test [3] it was 98.5%; in [4], 89.4%; in test [5] it was 81.1%; in test [16] it was 92.5%; in test [6] it was 66.4%. Besides, the growth in test [7] was 61%; in test [17], 59.6%; in test [18] it was -18% (active); in test [19], 90%; in test [8] it was 44.3%; in test [9], 86.2%. The growth in test [10] was -48% (active); in test [11], 68.5%; in test [12], 93%; in [13], 16.9%; in test [14] it was 48.4%; in [15] it was 69.5%.
Take `O=C(Nc1ccc(Oc2ccc(NC(=O)Nc3ccccc3Cl)cc2)cc1)Nc1ccccc1Cl`: the growth was 76.5% in [1]; 44.1% in test [2]; 20.1% in test [3]; 75.1% in [4]; 67.4% in test [5]; 42.4% in test [7]. Moreover, the growth was 56.1% in [8]; 101% in test [9]; 29.7% in test [10]; 76.5% in test [11]; -62.3% (active) in test [12]; -38.3% (active) in test [13]. Also, the results for the growth in test [14] and in test [15] were 34.5% and 70.3%, respectively.
Turning to `CCOC(=O)C1=C(C)NC(SCc2nnc(-c3ccc(Cl)cc3)o2)=NC1c1ccc(Cl)cc1` (centres undefined), the growth is 80.2% in [1]; 48.7% in test [3]; 77.5% in test [4]; 64.1% in test [5]; 61.6% in test [16]; 80.7% in [6]. The growth is 39.7% in test [7]; 7.02% (active) in test [17]; 42.9% in [18]; 35.8% in test [19]; 74.8% in test [8]; 89.6% in [9]. Also, the growth was 70% in test [10]; 82.6% in [11]; 62.3% in [12]; 70.8% in [13]; 83.7% in test [14]; 69.9% in test [15].
On to `COc1cccc(OCC(O)CN2CCN(c3ccccc3)CC2)c1` (centres undefined), for which the growth in [1] was 103%; in test [2], 105%; in [3], 96.3%; in test [4], 151%; in test [5], 109%; in test [6], 90.6%. Also, the growth in test [7] was 121%; in test [8] it was 103%; in [9], 105%; in [10], 97.4%; in test [11] it was 106%; in [12], 107%. The growth is 112% in test [13] and 100% in test [15].
As for `Nc1cc2nc3ccccc3oc-2cc1=O`, the growth in [1] was 61%; in test [2], -48.8% (active); in test [3], -40.2% (active); in test [4], 173%; in [5], 53.3%; in test [6] it was -7.02% (active). For the same compound, the growth is 94% in [7]; 58.4% in test [8]; 81.6% in test [9]; 69.6% in test [10]; 92.4% in [11]; 10.1% in [13]. The growth in test [14] was -38.3% (active); in test [15], 60.6%.
As to `CC(=O)OC1Oc2cc(C)c(C)cc2-c2oc(=O)c(-c3cc4ccccc4oc3=O)cc21` (centres undefined), the growth is 115% in test [1]; 114% in test [2]; 96.2% in test [3]; 156% in [4]; 71.9% in test [5]; 75% in [6]. The growth in test [7] is 94%; in [8], 101%; in test [9], 97.6%; in test [10], 97.2%; in [11], 89.4%; in [12], 73.8%. Further, the results for the growth in test [14] and in [15] were 423% and 94.7%, respectively.
`Cc1cc(O)ccc1C1=NN(c2ccc(S(N)(=O)=O)cc2)C(=O)CC1`: the growth in [1] was 52.6%; in test [2] it was 70.7%; in [3], 65.4%; in test [4], 114%; in test [5], 77.6%; in [6], -2.97% (active). Further, the growth in [7] is 46.2%; in [8] it was 50.1%; in test [9], 93%; in [10] it was 59.2%; in [11], 64.9%; in [12] it was -9.76% (active). Further, the values for the growth in [14] and in test [15] were 18.8% and 22.4%, respectively.

The values above are taken from PubChem BioAssay (NCI).
